BRCT inh green: blocks human BRCA1 BRCT binding to phosphopeptide, green readout; 0.05% of 75,000 active; P38398; BRCA1 BRCT-phosphopeptide binding, green fluorescence polarization; Potency, µM (titrated, usually from 76.9 µM), inactives show top-dose activity change, negative = inhibition, most hits filed as inhibitors; AID 875;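 also: potency is read from the fitted curve at half-maximal effect; plate controls were peptide without protein for full effect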
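Fluorescence polarization: His-tagged BRCT (~35 kDa BRCA1 C-terminus, 250 nM) bound to 100 nM fluorescein-labeled phosphorylated 10-aa BACH1 peptide, pH 7.3 phosphate buffer with DTT and Tween 20. Compounds incubated 12 min at room temperature; inhibition read as lowered polarization.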
HEK293 cAMP cs: parental HEK293 cAMP activation (counter-screen); parental HEK293 CNG cAMP sensor, membrane potential fluorescence; Potency, µM (series often up to 57.1 µM), for the others: at the highest dose activation, actives largely listed as activators; 2.5% of 73,000 active; AID 938; also: potency is read from the fitted curve at half-maximal effect; % of control where 0% means no effect; nearly all actives have a fitted effect of over 55% in size
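Parental HEK 293 cells stably expressing a modified CNG channel (no TSHR) report cAMP rise as membrane depolarization. Membrane potential dye with 100 uM RO 20-1724 was loaded for 60 min at room temperature, then compound added for 30 min; fluorescence read at 590 nm.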
Hsp90 Hop PPI: changes Hsp90-Hop TPR2A binding signal, up or down; 0.44% of 71,000 active; AlphaScreen TPR2A-His6 binding biotin-Hsp90 C-terminal peptide; AID 595; Potency, µM (series often up to 57 µM), for inactives: top-dose activity change, negative = inhibition; active = well fitted curve in either direction with a large enough effect; inconclusive = small, poorly fitted or top-dose-only effect, or another doubt; also: potency is read from the fitted curve at half-maximal effect; % is scaled to controls: 0 for no effect and ±100 for the full control effect
TSHR agonist: TSH receptor (human) agonism | P16473 | HEK293-CNG-TSHR cells (CNG channel as cAMP sensor), membrane potential dye, cAMP | Potency, µM (titrated, usually from 57.1 µM), without a hit: at the top dose activation, actives largely listed as activators | 0.48% of 73,000 active | AID 926; active = well fitted activation curve with a large enough effect in the main read-out, with a control signal flat, not every such curve was filed as active; inconclusive = small, poorly fitted or top-dose-only effect, or a change in a side signal; inactive = no such curve, though single readings can be large or run the other way; % of control where 0% means no effect;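 also: the control signal comes from parental cells without the receptor; potency is read from the fitted curve at half-maximal effect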
Target sequence (P16473 whole entry, looked up): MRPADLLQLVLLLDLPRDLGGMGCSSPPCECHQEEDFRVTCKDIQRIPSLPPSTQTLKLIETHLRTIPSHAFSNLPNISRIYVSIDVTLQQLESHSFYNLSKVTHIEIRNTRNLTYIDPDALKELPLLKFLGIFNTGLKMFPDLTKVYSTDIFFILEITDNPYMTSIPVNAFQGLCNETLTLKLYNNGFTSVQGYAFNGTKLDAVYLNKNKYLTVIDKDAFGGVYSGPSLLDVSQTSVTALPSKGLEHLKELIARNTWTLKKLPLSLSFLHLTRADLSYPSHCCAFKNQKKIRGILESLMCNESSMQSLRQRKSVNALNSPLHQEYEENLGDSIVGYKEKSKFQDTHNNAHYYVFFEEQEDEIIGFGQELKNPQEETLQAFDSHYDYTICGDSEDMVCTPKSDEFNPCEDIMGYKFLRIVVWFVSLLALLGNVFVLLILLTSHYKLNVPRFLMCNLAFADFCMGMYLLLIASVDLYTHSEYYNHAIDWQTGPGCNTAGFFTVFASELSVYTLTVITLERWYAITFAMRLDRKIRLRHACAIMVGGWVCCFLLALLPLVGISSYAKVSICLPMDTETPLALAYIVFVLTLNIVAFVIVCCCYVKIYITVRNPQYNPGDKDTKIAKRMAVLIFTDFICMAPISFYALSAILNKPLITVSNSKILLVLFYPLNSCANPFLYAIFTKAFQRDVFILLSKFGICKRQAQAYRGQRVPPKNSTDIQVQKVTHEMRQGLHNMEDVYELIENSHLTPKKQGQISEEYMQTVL
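cAMP rise detected as CNG-channel membrane depolarization by fluorescent dye (emission 590 nm), 30 min after compound, following 60 min dye loading containing 100 uM RO 20-1724 at room temperature. Cells: TSHR/CNG HEK 293, with parental CNG HEK 293 as control.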
BRCT inh red: BRCT-phosphoprotein interaction inhibition (red fluorophore). P38398. BRCT-phosphopeptide binding, red fluorescence polarization. Potency, µM (top dose mostly 76.9 µM), without a hit: at the top dose activity change, negative = inhibition, most hits filed as inhibitors. 0.03% of 75,000 active. AID 892; also: % is scaled to controls: 0 for no effect and ±100 for the full control effect
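Fluorescence polarization: 100 nM His-tagged BRCA1 BRCT with 100 nM TAMRA-labelled phospho-BACH1 decapeptide, phosphate buffer pH 7.3 with 150 mM NaCl, DTT, 0.01% Tween 20; 12 min RT. Binding inhibition seen as FP decrease.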
TsaE inh: YjeE (TsaE) inhibition, E. coli; purified YjeE enzyme, qHTS inhibition assay; Potency, µM; 0.05% of 71,000 active; AID 605
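Purified YjeE (10 uM) with BODIPY Texas Red-labeled ADP probe (2 uM); compounds pin-transferred, 15 min at room temperature. Binding inhibition read as decreased fluorescence polarization; ADP titration as control.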
* = called active by the depositor; i = inactive; ? = inconclusive; . = not tested or not shown; [ ] = dose if it differs, or a comment. In the library only some 3.3% were active in any assay of this set; here they are far more common. Unless noted, calls follow the shape of the dose curve; as a rule, active = well fitted curve in the direction sought with a large enough effect; inconclusive = small, poorly fitted or top-dose-only effect, or another doubt; inactive = no such curve, though single readings can be large; an effect the other way counts as inactive or inconclusive.

SMILES	BRCT inh green	HEK293 cAMP cs	Hsp90 Hop PPI	TSHR agonist	BRCT inh red	TsaE inh
COc1ccccc1CNc1nc(-c2ccccc2OC)nc2ccccc12	3%	20%	-10%	32µM*	-2%	i
CO[C@@H]1/C=C\O[C@]2(C)Oc3c(C)c(O)c4c(O)c(c(/C=N\N5CCN(C)CC5)c(O)c4c3C2=O)NC(=O)/C(C)=C\C=C/[C@H](C)[C@H](O)[C@H](C)[C@H](O)[C@H](C)[C@H](OC(C)=O)[C@@H]1C	.	-8%	-16%	-10%	.	i
COc1ccccc1CNc1ncncc1-c1ccc(N(C)C)cc1	-5%	-10%	?	6.3µM*	1%	i
CCCCCCn1c(SCC(C)C)nc2c1c(=O)[nH]c(=O)n2C	-2%	25µM*	-1%	?	1%	i
CC(NC(=O)C(C)(C)C)c1nc2ccccc2n1C (configuration not stated)	-1%	3%	4%	-2%[11.4 µM]	-1%	i
Clc1ccccc1-c1nn2c(Cn3cnc4ccccc43)nnc2s1	8%	27%	-1%	3.2µM*	-1%	i
COc1ccccc1-c1ccc2ncnc(NCc3cccnc3)c2c1	12%	?	?	?	-3%	i
Cc1cc(C)nc(N2CCN(c3ncnc4c3cnn4Cc3ccc(Cl)cc3Cl)CC2)n1	-1%	11%	-4%	5%	-6%	i
CC(C)CNC(=O)CN(C1CCCCC1)S(=O)(=O)c1ccccc1	-1%	29%	1%	32µM*	1%	i
COc1ncc2nc(CCc3ccccc3)c(=O)n(C3CC3)c2n1	-1%	19%	-7%	17%	-1%	i
CCOC(=O)c1c(NC(=O)CN2CCCCC2)sc2c1CCN(C(=O)OCC)C2	4%	7.9µM*	.	?	0%	.
COC(=O)[C@H](C)NC(=O)C/C=C\[C@@H](C)CO	1%[15.4 µM]	-3%[11.4 µM]	.	.	3%[15.4 µM]	.
CCCCOc1ccccc1Cn1c(=O)oc2ccc(C)cc21	0%	16µM*	?	?	-2%	i
O=C1[C@H]2[C@H]3[C@H](O)[C@H](O)C/C(=N/OCc4ccccc4)[C@@H]3CC[C@@H]2C(=O)N1C[C@@H]1CCCO1	-2%[15.4 µM]	?	.	?	1%[15.4 µM]	.
O=C(c1ccccc1C(=O)N1CCN(c2ccccc2F)CC1)N1CCN(c2ccccc2F)CC1	-1%	16µM*	-5%	?	1%	i
COc1ccc2nc3c(cc2c1)Cc1ccccc1-3	-2%	25µM*	?	?	-1%	i
COc1ncc2nc(-c3ccc(Cl)cc3)c(=O)n(Cc3cccs3)c2n1	-2%	9%	-4%	6%	0%	i
Cc1nc2cnc(N(C)C)nc2n(Cc2ccc(F)cc2)c1=O	3%	?	19%	?	-3%	i
CCOC(=O)C1=C(C)Nc2ncnn2C1c1ccc2c(c1)OCO2 (configuration not stated)	0%	24%	-3%	3.2µM*	-2%	i
COC(=O)[C@@]1(Cc2ccc(OC)cc2)[C@H]2c3cc(C(=O)N(C)C)n(Cc4ccc(S(C)(=O)=O)cc4)c3C[C@H]2CN1C(=O)c1ccccc1	0%	?	?	?	-1%	i
O=C(c1ccccc1)c1ccccc1C(=O)N1CCCC1	0%	5%	-1%	23%	0%	i
COc1ccc(-c2nc3cnc(N4CCNCC4)nc3n(Cc3cccs3)c2=O)cc1	7%	-12%	27%	1%	1%	i
COC(=O)[C@@]1(Cc2ccccc2)[C@H]2c3cc(C(=O)N4CCCC4)n(Cc4cccc5ccccc45)c3C[C@H]2CN1C(=O)c1ccccc1	2%	1.6µM*	-22%	?	-1%	i
COc1ccc(OC2C=CC(C#Cc3ccc(C(C)(C)C)cc3)OC2CO)cc1 (configuration not stated)	5%[15.4 µM]	19%[11.4 µM]	.	14%[11.4 µM]	2%[15.4 µM]	.
CNc1ncnc2ccc(-c3ccccc3C)cc12	0%	2µM*	-4%	?	0%	i
SMILES	BRCT inh green	HEK293 cAMP cs	Hsp90 Hop PPI	TSHR agonist	BRCT inh red	TsaE inh
CC(C)(c1cc(Br)c(OCC(Br)CBr)c(Br)c1)c1cc(Br)c(OCC(Br)CBr)c(Br)c1 (configuration not stated)	-1%	7%	2%	0%	0%	i
COc1ccc(Cn2c(=O)oc3ccc(C)cc32)cc1OC	1%	27%	-1%	.	-2%	i
COC(=O)[C@@]1(Cc2ccc(F)cc2)[C@H]2c3cc(C(=O)N4CCCC4)n(Cc4cc(F)cc5c4OCOC5)c3C[C@H]2CN1C(=O)c1ccccc1	3%	?	-11%	?	2%	i
COC(=O)[C@@]1(Cc2ccc(OC)cc2)[C@H]2c3cc(C(=O)N(C)C)n(Cc4ccc(C)o4)c3C[C@H]2CN1C(=O)c1ccccc1	2%	16µM*	-6%	?	0%	i
O=C(COc1ccc2c(c1)CCC2)N1CCc2ccccc21	4%	25µM*	12%	?	1%	i
O=c1c(-c2cc(F)cc(F)c2)nc2cncnc2n1Cc1ccc(F)cc1	11%	?	-11%	?	2%	i
CCC(=O)Nc1cccc(-c2cn3ccsc3n2)c1	1%	-3%	-5%	-12%	2%	i
Cc1cc(C(=O)Nc2cccnc2)no1	-3%	2%	?	2%	-1%	i
Cc1cccc(CNc2nc(-c3ccccc3CN(C)C)nc3ccccc23)c1	6%	0.79µM*	-10%	?	1%	i
O=C(c1ccc(Cc2nc3ccccc3[nH]2)cc1)N1CCCCC1	1%	-19%	.	1%	-3%	.
CC(=O)N1CCC2(CCCN(C(=O)Nc3cccc(C#N)c3)C2)CC1	-1%	-4%	-6%	1%	0%	i
Cn1c(=O)n(Cc2ccco2)c(=N)c2c3c(sc21)CCC3	0%	20%	-5%	11%	0%	i
N#CCSc1nnc2ccc3ccccc3n12	-1%	-2%	-3%	6%	2%	i
CS(=O)(=O)Nc1cccc(-c2nc(Nc3ccc(F)cc3)c3ccccc3n2)c1	2%	19%	?	25µM*	2%	i
CCN(CC)C(=O)c1sc2nc(-c3ccc(OC)cc3)cn2c1C	0%	16µM*	-1%	?	0%	i
COc1cccc(Nc2ncc3nc(-c4cn(C)c5ccccc45)c(=O)n(CCC#N)c3n2)c1	-5%	3%	-1%	-12%	-1%	i
C=Cc1c(C)c2cc3[nH]c(cc4nc(cc5nc(cc1[nH]2)C(C)=C5CCC(=O)O)C(CCC(=O)O)=C4C)c(C)c3C=C	-1%[3.08 µM]	-12%	?	-6%	-18%	?
CCC(C)(C)n1nnnc1C(C(C)C)N1CCSCC1 (configuration not stated)	0%	6.3µM*	3%	?	-1%	i
COc1ccc(-c2nnc(SCC(=O)N(Cc3ccccc3)C(C)(C)C)o2)cc1OC	-1%	32µM*	-8%	?	0%	i
